# ChEMBL document CHEMBL4513216, “Probing the Open Global Health Chemical Diversity Library for Multistage-Active Starting Points for Next-Generation Antimalarials” (ACS Infect Dis, 2020)
# Among all 69,000 compounds or so, about 8,600 (12%) showed an effect of 50% or more. Only a selection was taken, and strong results are over-represented in it overall.
# Test system: Plasmodium berghei
# Assay: Screen against P. berghei liver stage (PbLuc), transformed with Luciferase, at 10uM
# Format: functional, HepG2
# Settings: tested at 10 uM
row,SMILES,INHIBITION [%]
1,COc1ccc(-c2nccn2CCN2CCCCC2)c(OC)c1OC,55
2,O=C(CC(F)(F)F)Nc1cc(F)ccc1OCC1CCCO1 (configuration not stated),-6.14
3,Cc1ccc(CCCC(=O)N2CCC(CS(N)(=O)=O)CC2)s1,-0.554
4,N#Cc1cccc(CN(CC(=O)N2CCCC2)CC2CCCO2)c1 (configuration not stated),-4.91
5,CCc1ncc(C(=O)N(CC)CCOC)cn1,29.2
6,COC(=O)c1ccc(C(=O)N2CCC(c3nnc(C)s3)CC2)cc1,20.4
7,O=C(NC1CCC(O)CC1)c1cnc2c(cnn2C2CCCC2)c1 (configuration not stated),11.3
8,Cc1ccc(-c2cnn(CC(=O)NC(C)C)c2)cc1,45.7
9,Cc1ccc(O)c(C(=O)N2C[C@@H](C(=O)O)[C@H](c3ccccc3)C2)c1,19.4
10,O=C(NCCc1nnc2n1CCC2)NCC1(c2ccccc2F)CC1,33.8
11,Cc1occc1C(=O)N1Cc2nccn2CC(CN2CCOCC2)C1 (configuration not stated),5.89
12,COCC(=O)N1CCN(CC2CC2)c2ncccc2C1,-18.6
13,CN1CCN(Cc2cn3c(n2)CN(C(=O)c2cccn2C)CC3)CC1,54.7
14,CN(CC(=O)N1CCN(c2cnccn2)CC1)c1ccc(Cl)cn1,-1.38
15,Cc1nc(C2CCCN2Cc2cc(Cl)c3c(c2)OCCO3)no1 (configuration not stated),45.4
16,CS(=O)(=O)N[C@@H]1CN(C(=O)c2cccnc2)[C@@H]2CCCO[C@@H]21,56.7
17,O=C(c1nnn(-c2ccc(Cl)cc2)n1)N(CCO)Cc1ccccc1,-23.5
18,Cc1nc(CN2CCC(C(=O)O)(n3ccc(-c4ccco4)n3)CC2)co1,5.14
19,COc1ccccc1N1CCN(C(=O)c2ccoc2)CC1,-17.4
20,Cc1cc(C)nc(N2CCC(C(=O)Nc3ccc(C(C)C)cc3)CC2)n1,20.2
21,CC(C)c1nnsc1CNC(=O)C1CCN(C(C)C)CC1,5.94
22,CC(C)CC(=O)N1CC[C@@H]2[C@H](CC1)N(Cc1cccnc1)CCS2(=O)=O,20.4

row,SMILES,INHIBITION [%]
1,CN(C)C(=O)CN1CCc2ncnc(NC3CCC3)c2CC1,72.9
2,CCOc1ccc(-n2nnc(C(=O)O)c2-c2ccccn2)cc1,-31.6
3,CN(CCn1ccc2ccccc21)C(=O)CS(C)(=O)=O,34.1
4,CN(C)c1cc(C2CCCN2)ccn1 (configuration not stated),33.54
5,O=C(NCc1ccc2c(c1)OCO2)c1ccccc1C1CCNC1 (configuration not stated),31
6,COc1cc(CNCc2c(C(C)C)nn(C)c2N(C)C)ccn1,33.3
7,CCn1ncc2c1C(COC)CN(Cc1ccco1)C2 (configuration not stated),39.2
8,CC(O)CN(c1ccccc1)S(=O)(=O)c1cc(C(=O)O)cc2c1CCC2 (configuration not stated),19.7
9,CNC(=O)[C@@H]1C[C@@H](N)CN1c1nnc(-c2ccccc2)s1,74.9
10,CN1CCC(c2cncc(C(=O)NCc3ccc(F)cc3)n2)CC1,-3.02
11,Cc1ccc2nc(C)cc(NCCNS(=O)(=O)c3cccnc3)c2c1,39.7
12,C[C@]1(O)CCN(Cc2nccs2)C[C@@H]1Oc1cccc(F)c1,26.3
13,CCc1nnsc1C(=O)N1CCCC(n2ccnc2C(C)C)C1 (configuration not stated),53.9
14,CCc1noc(CN2CCN(CCO)CC2)n1,15.8
15,COc1cccc2c1OCC(Cc1cnc(N)c(C)c1)C2 (configuration not stated),14.5
16,CN1C(=O)CCC12CCC(NCc1ccsc1)CC2 (configuration not stated),8.74
17,Cc1cccc(C(=O)N2CCN(S(C)(=O)=O)[C@@H](C)C2)c1C,40.3
18,Cc1ccc(CN2CCC3(CC(C(=O)NCC4CC4)=NO3)C2)s1 (configuration not stated),-117
19,O=C(NCC1Cn2nnc(-c3cccc(F)c3)c2CO1)c1ccc[nH]1 (configuration not stated),9.63
20,CN1C[C@H](NC(=O)c2cscn2)[C@@H]2OCCC[C@@H]21,35.8
21,COc1ccc(CN2CCc3nnc(COCCN(C)C)n3CC2)cc1,22.4
22,CC(C)N(C)S(=O)(=O)NCc1cccnc1N(C)C,55

row,SMILES,INHIBITION [%]
1,Cc1n[nH]c(C2CN(C(=O)c3cc(C4CC4)on3)CCO2)n1 (configuration not stated),49.2
2,O=C(CCNc1ncccn1)N1CCCN(c2nccs2)CC1,33.7
3,Cc1cccc(CN2CCCC3(CCN(c4cccnc4)C3=O)C2)n1 (configuration not stated),29
4,Cc1cc(C)c(C#N)c(NCCSc2nncn2C)n1,7.45
5,Cc1nn2c(N3CCC(O)CC3)cc(-c3ccccc3)nc2c1C,41.8
6,Nc1cncc(C(=O)N2Cc3ccccc3OC3(CCOCC3)C2)c1,22
7,Cc1ccccc1CC1(CO)CCCN(c2ncccc2C#N)C1 (configuration not stated),56.8
8,COC(=O)c1ccc(C(=O)NCC(O)c2cccn2C)cc1 (configuration not stated),-52.5
9,CS(=O)(=O)c1ccccc1NC(=O)N[C@@H]1c2ccccc2C[C@@H]1O,35
10,CC(C)(C)OC(=O)NC1CCCN(Cc2cccs2)C1 (configuration not stated),16.5
11,CC(=O)Nc1ccc(SCC(O)COCc2ccc3c(c2)OCO3)cc1 (configuration not stated),25.8
12,CCNC(=O)NCCc1csc(N2CCCC2)n1,39.7
13,CC1CCN(CC2CCCN(C(=O)Nc3ccccn3)C2)CC1 (configuration not stated),55
14,CC(C)(C)c1ccc(OCc2nc3c(c(=O)[nH]2)CCNC3)cc1,-13.3
15,Cc1nc(CC(=O)N2CCN(CCOc3ccccc3)CC2)cs1,21.8
16,COCC1CN(Cc2ccc(OC)cc2)Cc2nnn(CC3CC3)c21 (configuration not stated),18.7
17,CCCn1cc(C(=O)NC2CCN(CC(=O)NC3CC3)CC2)c(C)n1,39.4
18,Cc1nn(C)c(N(C)C)c1CNCc1cccc(CN(C)C)c1,-72.2
19,CCN(CC)c1ccc(C2c3c(n[nH]c3C)N=C3COC(=O)C32)cc1 (configuration not stated),68.1
20,Cc1ncc(C(=O)N2CC(C(=O)N3CCCCCC3)C2)c(C)n1,27.7045
21,Cc1cc(C)n(CC2CCCN2C(=O)CCNc2ncccn2)n1 (configuration not stated),-9.4
22,Cn1cc(CN2CCc3ncnc(N4CCOCC4)c3CC2)cn1,5.36

row,SMILES,INHIBITION [%]
1,COc1ncccc1CN1Cc2nccn2CC(CN2CCCC2)C1 (configuration not stated),72
2,COCCNC(=O)CN(C)Cc1ccc(F)cc1Cl,52.2
3,Cc1nn(C)c(N(C)C)c1CNCc1cccnc1N1CCOCC1,-69.3
4,CC(C)c1ncc(CN2CCC(CO)C2)cn1 (configuration not stated),8.72
5,O=C(NCCNc1cccnc1)C(c1cccnc1)N1CCCC1 (configuration not stated),-0.55
6,CCc1[nH]nc(NC(=O)c2cc[nH]n2)c1C,0.342
7,Cc1cc(N2CCC(Cc3ccccc3)CC2)nc(-c2ccncc2)n1,71.3
8,CC(=O)NCCNc1nc(-c2ccccn2)nc2c1c(C)nn2C,39.1
9,CCn1cnnc1CNc1nc(C)nc2scc(CC(C)C)c12,44.3
10,COc1ccc(C(C)N2CCC(NS(C)(=O)=O)CC2)cc1Cl (configuration not stated),57.3
11,CCN(Cc1cccc(F)c1)Cc1nc2c(cnn2C)c(=O)[nH]1,3.73
12,O=C(c1cccnc1O)N1CCN(CCc2cccs2)CC1,20.45
13,Cc1nn(C)c(N(C)C)c1CNCCC(=O)NC1CCCC1,64.8
14,COc1cccc(C2CC(=O)Nc3nc(N)sc32)c1OC (configuration not stated),5.53
15,NC(=O)c1cnn2c(C3CCCN(C4CCOCC4)C3)ccnc12 (configuration not stated),10.51
16,COC(=O)c1ccc(N(C(=O)c2ccncc2)C(C)C)c(C)c1,7.18
17,CCCN(C(=O)CN1CCn2c(nnc2C2CC2)C1)C1=CCCCC1,18.7
18,CN(C(=O)COc1ccc(-c2noc(C3CCCO3)n2)cc1)C1CC1 (configuration not stated),-27.3
19,CSc1ncc(CNCC2(N3CCCCC3)Cc3ccccc3C2)cn1,72.4
20,Cc1cnn(CCNc2cnc3ccccc3n2)c1,-68.3
21,Cc1ccc(CN2CCCC3(COCCN(Cc4c[nH]nn4)C3)C2)o1 (configuration not stated),30.5
22,COCCn1cc2c(n1)C(CNS(C)(=O)=O)OCC2 (configuration not stated),-31

row,SMILES,INHIBITION [%]
1,Cc1cc(F)ccc1S(=O)(=O)N1C[C@@H](C)[C@@](C)(O)C1,52.5
2,CCc1noc(C(C)N2CCN(CCN3CCCC3=O)CC2)n1 (configuration not stated),-0.113
3,CC(C)N(C(=O)N1CCn2cncc2C1)C(C)C,52.2
4,CC(C)[C@H](NC(=O)N1CCC(Cc2ccccc2)CC1)C(=O)O,31.3
5,Cc1cnn(CC2CCCN2C(=O)c2csc(C(C)C)n2)c1 (configuration not stated),35.3
6,Cc1nc(C2CCCCN2S(C)(=O)=O)no1 (configuration not stated),-4.87
7,CC(=O)N1CCc2c(nc(N(C)C)nc2NC(C)Cc2cccs2)C1 (configuration not stated),78.6
8,O=C(NCCN1CCCC1)c1ccc2c(-c3nccs3)noc2c1,28.2
9,Cn1cc(CN(CC2(O)CCNC2)C2CCCCC2)cn1 (configuration not stated),38.5
10,O=C(O)c1c(-c2cccnc2)ncc2c1CCN(Cc1cccnc1)C2,6.66
11,Cc1nnc(CN2CCN(CCOc3ccccc3C#N)CC2)n1C,21.2
12,CC(NC(=O)NCc1cccs1)c1ccc2c(c1)CCC(=O)N2 (configuration not stated),-27.8
13,CC(C)c1noc(CS(=O)(=O)CC(=O)NCCOc2ccccc2)n1,61.5
14,CSCCC(Nc1nc(C)cc(C)n1)C(=O)NC1CC1 (configuration not stated),-15.4
15,COCc1cccc(CNCc2c(C(C)C)nn(C)c2N(C)C)c1,50.8
16,COc1ccc(C(C)Nc2ncc(C(N)=O)cc2Cl)cc1OC (configuration not stated),-59.5
17,Cc1cccc(CN2CCc3ncnc(N4CCN(C)CC4)c3CC2)n1,-110
18,CNC(=O)[C@@H](c1ccccc1F)N1CCC[C@H]1C(=O)NC1CC1,0.734
19,COc1cccc(C(=O)NCC(c2cccn2C)N2CCCC2)c1OC (configuration not stated),75.6
